Assay outcomes as filed in PubChem.
Shown are actives, neighbours in structure and some others; about 12% of the full set was active somewhere.
CHX counter: Cycloheximide Counterscreen for Small Molecule Inhibitors of Shiga Toxin. hit rate 12% among 300,000. cell reporter, cycloheximide protein synthesis inhibition counterscreen. max response, %; in the data active means max response mostly above about 13%, no sharp cut-off; inactive means mostly below about 14%; further: read at 38.3 µM for the half of the compounds with a filed dose
FMDV inh: High Throughput Screening for Foot and Mouth Disease Virus Antivirals; FMDV antiviral cell-based qHTS; Potency, µM (doses to about 57.9 µM), usual class: inhibitors; hit rate 1.2% among 410,000; AID 1159524, 2015; calls by dose curve; tested in HEK293T cells; further: read-out not given here; nearly all actives have a fitted effect of over 45% in size
Sm TGR inh: qHTS Assay for the Inhibitors of Schistosoma Mansoni Peroxiredoxins | Schistosoma mansoni thioredoxin glutathione reductase (TGR), Q962Y6 | purified TGR, DTNB reduction, TNB absorbance 405 nm | Potency, µM (highest dose often 114 µM), hits mostly inhibitors | hit rate 3% among 360,000; active means well fitted inhibition curve with a large enough effect; inconclusive means small, poorly fitted or top-dose-only effect; inactive means no such curve, though single readings can be large or run the other way; further: nearly all actives have a fitted effect of over 60% in size
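Kinetic colorimetric format: TGR-catalysed, NADPH-driven DTNB reduction monitored via TNB absorbance. Enzyme dispensed at 20 nM; compound exposure 15 min at room temperature before reaction start.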
Shiga inhibitor: A qHTS for Small Molecule Inhibitors of Shiga Toxin | AID 2315, 2010 | hit rate 9.2% among 290,000 | Vero cells, Shiga toxin protein synthesis inhibition reporter | inhibition, % at 38.7 µM; in the data active means inhibition mostly above about 28%, no sharp cut-off; inactive means mostly below about 43%
Hits are given with their value.

How did COc1cccc(CNC(=O)c2cc3c(C)nc4ccccc4c3o2)c1 do in these assays?
CHX counter: inactive; FMDV inh: 22µM; Sm TGR inh: inactive; Shiga inhibitor: inactive

Results for COc1cccc(/C=C2\CCC(C3CCCC3)C2=O)c1OC (stereo not drawn) ?
CHX counter: 38; FMDV inh: inactive; Sm TGR inh: inactive; Shiga inhibitor: 97

How did Cc1c(C(=O)Nc2ccc3c(c2)CCC3)cccc1[N+](=O)[O-] do in these assays?
CHX counter: 95.5; FMDV inh: inactive; Sm TGR inh: inactive; Shiga inhibitor: 125.3

Results for COc1cc(C(C[N+](=O)[O-])c2c(C)[nH]c3ccccc23)ccc1O (stereo not drawn) ?
CHX counter: inactive; FMDV inh: inactive; Sm TGR inh: inconclusive; Shiga inhibitor: inactive

What do the screens show for `CCOC(=O)c1[nH]c2c(c1Cc1ccccc1OC)C(=O)CC(c1ccccc1)C2` (stereo not drawn)?
FMDV inh: inactive; Sm TGR inh: inactive

Results for Cn1nnc(NC(=O)c2ccccc2F)n1 ?
CHX counter: inactive; FMDV inh: inactive; Sm TGR inh: inactive; Shiga inhibitor: inactive

Results for Cc1cccc(-c2cccc(C(=O)N3CCc4c(cnc(C)c4CNC(=O)c4cncs4)C3)c2)c1 ?
FMDV inh: inactive

What do the screens show for `Cc1ccccc1-c1cc2nccc(-c3cc(Cl)ccc3O)n2n1`?
FMDV inh: inactive; Sm TGR inh: inactive

What do the screens show for `Cc1cc(C(=O)CN2C(=O)NC3(CCCc4ccccc43)C2=O)c(C)n1Cc1ccco1` (stereo not drawn)?
CHX counter: inactive; Sm TGR inh: inactive; Shiga inhibitor: inactive

How did c1ccc(-n2cnc3ccccc32)nc1 do in these assays?
CHX counter: inactive; FMDV inh: inactive; Sm TGR inh: inactive; Shiga inhibitor: inactive

What do the screens show for `CCn1c(SCC(=O)N/N=C/c2cc(OC)c(OC)c(OC)c2)nc2ccccc21`?
CHX counter: inactive; FMDV inh: 25µM; Sm TGR inh: inactive; Shiga inhibitor: inactive

What do the screens show for `CCCc1nc2cccnc2n1C1CCN(C(=O)Cn2nccc2C)CC1`?
FMDV inh: inactive

How did CCOc1ccc(C2C(C(=O)/C=C/c3ccco3)=C(O)C(=O)N2CCN2CCOCC2)cc1OC (stereo not drawn) do in these assays?
CHX counter: inactive; FMDV inh: inactive; Sm TGR inh: 5µM; Shiga inhibitor: inactive

How did O=C(CCSc1nc(-c2ccco2)cc(C(F)(F)F)n1)Nc1cccc(O)c1 do in these assays?
FMDV inh: inconclusive; Sm TGR inh: inactive

How did Cc1ccc(CNC(=O)CN(C)S(=O)(=O)c2ccc3c(c2)c(=O)n(C)c(=O)n3C)cc1 do in these assays?
FMDV inh: inactive; Sm TGR inh: inactive

What do the screens show for `CC(C)C[C@H](NC(=O)[C@H](CC(C)C)NC(=O)[C@@H](Cc1c[nH]c2ccccc12)NC(=O)[C@H](Cc1ccccc1)NC(=O)[C@@H](Cc1c[nH]c2ccccc12)NC(=O)[C@H](CCC(N)=O)NC(=O)[C@H](CCC(N)=O)NC(=O)[C@@H]1CCCN1C(=O)[C@H](CCCCN)NC(=O)[C@@H]1CCCN1C(=O)[C@H](N)CCCN=C(N)N)C(N)=O`?
CHX counter: inactive; Shiga inhibitor: inactive

What do the screens show for `COc1ccc(CNC(=O)c2ccc(C)o2)cc1`?
CHX counter: 13; FMDV inh: inactive; Sm TGR inh: inactive; Shiga inhibitor: inactive

How did Cc1ccc2c(c1)c1c(c(=O)n(-c3ccccc3)c(=O)n1Cc1ccccc1C)n2C do in these assays?
FMDV inh: inactive; Sm TGR inh: inactive

How did O=C(Nc1ccc(Cl)cc1)ON=C1CCCC1 do in these assays?
CHX counter: 40; FMDV inh: inactive; Sm TGR inh: inactive; Shiga inhibitor: 56

What do the screens show for `CCOc1cc(/C=C2\C(=O)N(c3nc(-c4ccc(Br)cc4)cs3)N=C2c2ccccc2)ccc1O`?
CHX counter: inactive; FMDV inh: 5.62µM; Sm TGR inh: inactive; Shiga inhibitor: inactive

How did CCCCNC(=S)Nc1ccc(C(F)(F)F)cc1 do in these assays?
CHX counter: 19; FMDV inh: inactive; Sm TGR inh: inactive; Shiga inhibitor: 30

What do the screens show for `O=C(O)/C=C/C(=O)c1ccc(O)cc1`?
CHX counter: inactive; FMDV inh: inactive; Sm TGR inh: 3.2µM; Shiga inhibitor: inactive

How did CCN(CC(=O)Nc1ccc2c(c1)OCO2)Cc1nc2ccccc2c(=O)[nH]1 do in these assays?
CHX counter: inactive; FMDV inh: inactive; Sm TGR inh: inactive; Shiga inhibitor: inactive

Results for CCSc1nnc(-c2c[nH]c3ccccc23)o1 ?
CHX counter: 44; FMDV inh: inactive; Sm TGR inh: inactive; Shiga inhibitor: 88

What do the screens show for `Cc1cccc(NC(=O)CN(C)S(=O)(=O)c2ccc(Cl)cc2)n1`?
CHX counter: inactive; FMDV inh: inactive; Sm TGR inh: inactive; Shiga inhibitor: inactive

Results for O=C(N/N=C/c1ccc(N2CCCCC2)o1)c1ccccc1 ?
CHX counter: 37.1; FMDV inh: inactive; Sm TGR inh: 7.94µM; Shiga inhibitor: 75.5

Results for Cc1nc(NC(=O)c2cccs2)ccc1Br ?
CHX counter: 54.0; FMDV inh: inactive; Sm TGR inh: inactive; Shiga inhibitor: 105.9

Results for O=C(Nc1nccs1)c1ccc([N+](=O)[O-])cc1 ?
CHX counter: inactive; FMDV inh: inactive; Sm TGR inh: inactive; Shiga inhibitor: inactive

How did CCCn1c2ccccc2c2cnn(CC(=O)N(CCCOC(C)C)Cc3ccco3)c(=O)c21 do in these assays?
FMDV inh: inconclusive; Sm TGR inh: inactive

Results for COc1ccccc1-n1cnc2cc(C(=O)NC3CCCC3)ccc21 ?
CHX counter: inactive; FMDV inh: inactive; Sm TGR inh: inactive; Shiga inhibitor: 19

Results for Oc1ccc(CNCc2ccc3c(c2)OCO3)c2cccnc12 ?
Sm TGR inh: 5.6µM

Results for Cc1cc(C)c2nc(N3CCC(C(=O)NCc4cccnc4)CC3)sc2c1 ?
CHX counter: 21; FMDV inh: inactive; Sm TGR inh: inactive; Shiga inhibitor: 86

How did COc1ccccc1NC(=O)c1nc(SCc2ccc(F)cc2)ncc1Cl do in these assays?
FMDV inh: inactive; Sm TGR inh: inconclusive

Results for O=C(N/N=C/c1cccc(Oc2ccccc2)c1)c1cccc(Br)c1 ?
CHX counter: inactive; FMDV inh: inconclusive; Sm TGR inh: inactive; Shiga inhibitor: inactive

Results for CC(C)c1ccc(N2C(=O)CC(Sc3nc4ccccc4o3)C2=O)cc1 (stereo not drawn) ?
CHX counter: 15; FMDV inh: inactive; Sm TGR inh: inconclusive; Shiga inhibitor: inactive

How did CCOC(=O)NC(=S)Nc1ccc(C(C)(C)C)cc1 do in these assays?
CHX counter: 33; FMDV inh: inactive; Sm TGR inh: inactive; Shiga inhibitor: 80

What do the screens show for `Cc1ccc(OCc2cc(C(=O)N3CCC(C(O)C(C)C)CC3)no2)cc1C` (stereo not drawn)?
CHX counter: 24; FMDV inh: inactive; Sm TGR inh: inactive; Shiga inhibitor: 52

What do the screens show for `COc1ccc(NC(=O)NCCn2nnc3cc(S(=O)(=O)N(C)C)ccc32)cc1`?
FMDV inh: inactive; Sm TGR inh: inactive

Results for Cc1cc(C)c2c(CC(=O)Nc3ccc(S(=O)(=O)Nc4ncccn4)cc3)coc2c1 ?
FMDV inh: inactive; Sm TGR inh: inactive

What do the screens show for `O=C(NCc1ccccc1Cl)C(=O)NCC(c1ccc2c(c1)OCO2)N1CCOCC1` (stereo not drawn)?
FMDV inh: inactive; Sm TGR inh: inactive

What do the screens show for `CN(Cc1cccnc1)Cc1cn[nH]c1-c1ccc(-c2ccccc2)cc1`?
CHX counter: 6.6; FMDV inh: inactive; Sm TGR inh: inactive; Shiga inhibitor: inactive

What do the screens show for `O=C(Nc1ccc(Cl)cc1)OCc1cn(-c2ccccc2)nn1`?
CHX counter: 30.2; FMDV inh: inactive; Sm TGR inh: inactive; Shiga inhibitor: inactive

Results for CCCn1cnc2cc(NCc3cccs3)ccc21 ?
CHX counter: 33; FMDV inh: inactive; Sm TGR inh: inactive; Shiga inhibitor: 106

What do the screens show for `O=C(Nc1ccnn1C1CCN(C(=O)c2ccccc2C(F)(F)F)CC1)C1CC1`?
CHX counter: 27; FMDV inh: inactive; Sm TGR inh: inactive; Shiga inhibitor: inactive
